Some test systems named below: SR leukemia; OVCAR-8 ovarian; OVCAR-5 ovarian; OVCAR-4 ovarian; SK-OV-3 ovarian; IGROV1 ovarian; OVCAR-3 ovarian; HS 578T breast; T-47D breast; BT-549 breast; MDA-MB-435 melanoma; SW-620 colon; MCF7 breast; HCT-116 colon; HCC-2998 colon; KM12 colon; NCI/ADR-RES ovarian.
Holding throughout (assay): NCI-60 one-dose screen, 48 h (100 = growth as untreated, 0 = no growth, -100 = all killed)
Holding throughout (conditions): 10 µM unless noted

The panel holds about 83,000 compounds, 20% with a hit somewhere; the sample as a whole holds those more often.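 In brief: 96-well plates, 48 h treatment, single concentration, percent growth endpoint.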 Values without a mark were called inactive. Calls of active or inactive are those of the source. The calls were made as follows: active = growth percent below 10; inactive = the rest.

As to `CCCCn1c(=O)c(-c2cc(-c3ccc(Cl)cc3)nc(-c3ccc(Cl)cc3)c2)cc2ccc(Cl)cc21`, the growth in the experiment with SR leukemia is 98.1%; in the experiment on OVCAR-8 ovarian, 108%; in the experiment on OVCAR-5 ovarian it was 94.1%; in the experiment with OVCAR-4 ovarian it was 109%; with SK-OV-3 ovarian, 99.6%; with IGROV1 ovarian, 105%. The growth in the experiment on OVCAR-3 ovarian is 112%; with HS 578T breast, 108%; in the experiment with T-47D breast, 99.6%; with BT-549 breast it was 105%; in the experiment with MDA-MB-435 melanoma, 103%; with SW-620 colon, 100%. Besides, the growth in the experiment with MCF7 breast is 93.1%; in the experiment on HCT-116 colon, 105%; with HCC-2998 colon it was 103%; in the experiment on KM12 colon, 99.3%.

On to `CCOC(=O)C1=C(N)Oc2c(sc3c(C)cccc23)C1c1ccc(F)cc1` (configuration not stated), for which the growth in the experiment on SR leukemia is 5.82% (active); in the experiment with OVCAR-8 ovarian it was 19%; in the experiment on OVCAR-5 ovarian, 27.9%; with OVCAR-4 ovarian, 42.7%; in the experiment on SK-OV-3 ovarian, 60%; in the experiment with IGROV1 ovarian, 16.9%. The growth is -32.9% (active) in the experiment on OVCAR-3 ovarian; 13.6% in the experiment with HS 578T breast; 6.4% (active) in the experiment on NCI/ADR-RES ovarian; 28% in the experiment on T-47D breast; 18.1% in the experiment on BT-549 breast; 22.4% with SW-620 colon. In addition, the growth in the experiment with MCF7 breast is 7.39% (active); with HCT-116 colon, 9.01% (active); in the experiment with HCC-2998 colon it was 9.19% (active); with KM12 colon it was 9.22% (active).

Turning to `COc1cccc(-c2nc(-c3ccc(NS(=O)(=O)c4ccccc4)cc3)[nH]c2-c2ccnc(Br)c2)c1`, the growth with SR leukemia is 8.32% (active); in the experiment with OVCAR-8 ovarian, 33.4%; with OVCAR-5 ovarian it was 48.3%; in the experiment on OVCAR-4 ovarian it was 34.2%; in the experiment on SK-OV-3 ovarian, 63.1%; in the experiment on IGROV1 ovarian, 44.6%. Also, the growth in the experiment with OVCAR-3 ovarian was 30.2%; in the experiment with HS 578T breast it was 7.88% (active); with NCI/ADR-RES ovarian, 40.8%; in the experiment on T-47D breast, 14.2%; in the experiment on BT-549 breast, 51.3%; in the experiment with SW-620 colon, 34.3%. Also, the growth in the experiment with MCF7 breast is 9.68% (active); with HCT-116 colon, 17%; in the experiment with HCC-2998 colon it was 21.8%; in the experiment on KM12 colon, 8.67% (active).

For the compound `C(=N/Nc1ncnc2nc[nH]c12)/c1ccccn1`, the growth is 25.7% in the experiment on SR leukemia; 28.5% in the experiment with OVCAR-8 ovarian; 50.8% in the experiment on OVCAR-5 ovarian; 31.9% with OVCAR-4 ovarian; 28.9% with SK-OV-3 ovarian; -8.74% (active) with IGROV1 ovarian. Moreover, the growth in the experiment with OVCAR-3 ovarian was 51%; with HS 578T breast, 64.1%; in the experiment with T-47D breast, 30.2%; in the experiment on BT-549 breast it was 54.7%; with MDA-MB-435 melanoma, 39.5%; in the experiment with SW-620 colon, 36.8%. Further, the growth is 22.9% in the experiment on MCF7 breast, 28.1% in the experiment with HCT-116 colon, 28.2% in the experiment with HCC-2998 colon and 36.3% in the experiment on KM12 colon.

As to `COc1cccc(-c2nc(-c3ccc(NC(=O)OC(C)C)cc3)[nH]c2-c2ccnc(Br)c2)c1`, the growth in the experiment on SR leukemia is -2.3% (active); with OVCAR-8 ovarian, 27.3%; with OVCAR-5 ovarian, 53.7%; in the experiment on OVCAR-4 ovarian, 32.9%; in the experiment on SK-OV-3 ovarian, 33.3%; in the experiment with IGROV1 ovarian, 35.5%. The growth is 26.2% in the experiment with OVCAR-3 ovarian; -17.2% (active) in the experiment with HS 578T breast; 27.7% with NCI/ADR-RES ovarian; 6.55% (active) in the experiment with T-47D breast; 48% with BT-549 breast; 34.2% in the experiment with SW-620 colon. In addition, the growth was 10.5% in the experiment with MCF7 breast, 13.2% in the experiment with HCT-116 colon, 39.5% in the experiment on HCC-2998 colon and 17% in the experiment on KM12 colon.

With `Cc1ccc(/C=N\NC(=O)c2[nH]c3ccc(F)cc3c2-c2ccccc2)cc1`, the growth in the experiment with SR leukemia is 19.7%; in the experiment on OVCAR-8 ovarian, 16.6%; with OVCAR-5 ovarian, 62.5%; with OVCAR-4 ovarian, 46.8%; in the experiment with SK-OV-3 ovarian it was 20.4%; with IGROV1 ovarian, 91.4%. In addition, the growth in the experiment on OVCAR-3 ovarian was -32.3% (active); in the experiment with HS 578T breast, 16.7%; with T-47D breast, 75.4%; in the experiment on BT-549 breast it was 36.8%; in the experiment on MDA-MB-435 melanoma, -13.8% (active); in the experiment with SW-620 colon, 25.7%. For the same compound, the growth with MCF7 breast is 15.3%; with HCT-116 colon it was 10.8%; with HCC-2998 colon, -24.8% (active); in the experiment with KM12 colon, -0.0461% (active).

In the case of `COc1ccc(/C=C2\Oc3cc(OCCN4CCC(Cc5ccccc5)CC4)ccc3C2=O)cc1OC`, the growth with SR leukemia was -1.05% (active); in the experiment on OVCAR-8 ovarian it was 39.1%; in the experiment on OVCAR-5 ovarian, 93.4%; in the experiment with OVCAR-4 ovarian, 79.3%; in the experiment with SK-OV-3 ovarian it was 87.8%; with IGROV1 ovarian it was 82.1%. The growth with OVCAR-3 ovarian is 87%; in the experiment with HS 578T breast it was 74.6%; in the experiment on T-47D breast, 60.7%; in the experiment on BT-549 breast, 64.2%; with MDA-MB-435 melanoma it was 76.5%; with SW-620 colon it was 40.8%. Also, the growth in the experiment with MCF7 breast was 49.2%; in the experiment with HCT-116 colon it was 49%; with HCC-2998 colon, -2.67% (active); with KM12 colon, 68.2%.

(Values after PubChem BioAssay (NCI).)
